Experimental data: ChEMBL document CHEMBL4513216, “Probing the Open Global Health Chemical Diversity Library for Multistage-Active Starting Points for Next-Generation Antimalarials” (ACS Infect Dis, 2020)
About 8,600 (12%) of roughly 69,000 compounds showed an effect of 50% or more. For the sample, strong results were picked, then their nearest neighbours and some compounds at random.

System: Plasmodium berghei
Test: Screen against P. berghei liver stage (PbLuc), transformed with Luciferase, at 10uM
Assay type: functional, HepG2
Details: tested at 10 uM

SMILES | INHIBITION
CN(Cc1nccs1)c1nc(-c2ccccn2)nc2c1CCNCC2 | 13.7%
Cc1csc(CCNC(=O)N2CCC(C(N)=O)CC2)n1 | 36.9%
COc1ccc(OCc2nc(C(=O)N3CC[C@H](O)[C@@H](O)C3)co2)cc1 | -38.2%
O=C(c1ccco1)N1C2CCC(O)(CC2)C1CN1CCOCC1 (centres undefined) | 17.7%
Cc1cccc(C(Nc2nccc(-c3ccc(C)nc3C)n2)C2CC2)n1 (centres undefined) | -11.2%
CNc1cc(CNC(=O)c2ccccc2OC)nc(-c2ccncc2)n1 | 23.4%
Cn1nc(COCC2CC2)c2c1CN(C(=O)c1ccno1)CC2 | 8.85%
Cc1csc(CN2CCC(C(=O)O)(n3ccc(-c4ccco4)n3)CC2)n1 | 51.3%
CCc1n[nH]c(C2CN(C(=O)c3cnc(C)nc3CC)CCO2)n1 (centres undefined) | -49.5%
CCN1CCOCC12CCN(C(=O)C1CCCC1)CC2 | -7.28%
c1cnn(CCCO[C@@H]2CC[C@H]3[C@H]2OCCN3CC2CC2)c1 | 53%
Cc1ccc(C(=O)N2C[C@H](N3CCOCC3)[C@@H]3OCCC[C@@H]32)cn1 | 50.3%
CNc1nc(C(=O)NCC2CCOc3ccccc3C2)cs1 (centres undefined) | 53.3%
CN(C)S(=O)(=O)N1CC(c2nc(N)ncc2-c2ccc(F)cc2)C1 | -20.6%
CN(C)[C@@H]1CN(C(=O)c2cc3cccc(F)c3[nH]2)C[C@H]1O | -0.275%
Cc1cccc(N2CCCC2c2nc(C)ncc2CN(C)C)n1 (centres undefined) | -3.94%
COc1ccnc(CN(C)C(=O)CSc2nnc(N)s2)c1 | 71.4%
NC(=O)c1ccc(NC(=O)Cn2cc(I)cn2)cc1 | 40%
COc1ccc2c(c1)OCC(CNC1CCc3ncnn3C1)=C2 (centres undefined) | 35.1%
O=C(c1ccco1)N1C[C@H]2CCCN(Cc3ccoc3)[C@H]2C1 | 44.3%
NCC1(c2cccc(F)c2)CCOCC1 | 50.2%
OC1(CN2CCC(Oc3cccnc3)CC2)CNCCOC1 (centres undefined) | -16.8%
COCCC(=O)NC(C)(C(N)=O)c1cccc(Cl)c1 (centres undefined) | 26.4%
O=C(CN(C1=NCCCC1)c1ccccc1)c1ccccc1 | -13.4%
CC(C)C(NC(=O)NCCNc1ncccn1)c1cccs1 (centres undefined) | -6.44%
O=c1ccc2c([nH]1)CCC(NCc1ccncc1)C2 (centres undefined) | 11.5%

SMILES | INHIBITION
Cc1ccc(CN(C)C(=O)CN2CCOC(Cn3cccn3)C2)o1 (centres undefined) | 11.6%
Cc1ccccc1C(CNc1ncnc2c1CCNCC2)N(C)C (centres undefined) | -59.8%
CCN1CCC2(CC1)OCCN2C(=O)c1cc(Cl)c(OC)c(Cl)c1 | 59.5%
CC1CN(C)CCN1C(=O)Nc1nc(-c2ccco2)cs1 (centres undefined) | 14%
O=C1NCC2(CCCN(C(=O)c3c[nH]nc3-c3cccs3)C2)O1 (centres undefined) | 6.29%
CC(=O)CSc1sc2c(O)cc(=O)[nH]c2c1C(N)=O | 26%
CCC1=N[C@@]2(CC[C@@H]3CN(CC(=O)N(C)C)C[C@@H]32)C(=O)N1CC(C)C | 29%
Cc1ccc(-n2ncc(C(=O)NC3CCCCC3)c2N)cc1 | 66.5%
CNC(=O)c1ccc(C2CN(C(=O)c3cncs3)CCO2)nc1 (centres undefined) | 50%
COCCCNC(=O)CN(C)C(C)c1nc(C)no1 (centres undefined) | 14.6%
CCc1nc2c(c(NC3CCC3)n1)CCN(C(=O)CO)CC2 | 53.2%
Cc1nc(C2CCCCN2S(C)(=O)=O)no1 (centres undefined) | -4.87%
Cc1c(-c2cc(C(F)F)nc3sc(C(N)=O)c(N)c23)cnn1C | -17.2%
CN1CCCC(Cc2cc(N(C)C)ncn2)C1 (centres undefined) | 38.7%
CN1C(=O)CC2(CCN(S(=O)(=O)C3CC3)CC2)c2ccccc21 | 55.6%
O=C(CNC(=O)c1ccc2c(c1)CCC2)NCCNc1ncccn1 | -24.3%
CCC1(O)CCCN(c2ncnc3c2c(C)nn3C)C1 (centres undefined) | 13.7%
CCOc1ccc(CC(=O)N2CCN(c3nccn3C)CC2)cc1 | 15%
Cn1cc(C(=O)CC2CCCN2C(=O)c2ccncc2F)cn1 (centres undefined) | 10%
O=C(CCN1CCC(c2cc3ccccc3[nH]2)CC1)N1CCOCC1 | 39.7%
CCOC(=O)CN(C)C1CCc2ccccc21 (centres undefined) | 34.7%
CN1CCN(c2ncc(CNCCCc3cccc(F)c3)cn2)CC1 | 46.8%
COc1ccc(CN2CCc3ncnc(C4CCOC4)c3CC2)cc1 (centres undefined) | 24.6%
COCC(=O)N1CCC2(CC1)CC(OC)c1ccc(F)cc12 (centres undefined) | 42.1%
CCc1n[nH]c(=O)c(C(=O)N2CCSCC2)c1CC | 39.3%
Fc1ccccc1CN1CCC(c2n[nH]c(C3CC3)n2)CC1 | -5.92%

SMILES | INHIBITION
COCC(C)N1CCc2onc(-c3ccc(F)c(F)c3)c2C1 (centres undefined) | 16.7%
COC(=O)c1cccc(C(=O)N2CCN(c3ccccc3F)CC2)n1 | 30%
Cc1cc2cccc(C(=O)N3CCOC4(CNCCOC4)C3)c2o1 (centres undefined) | 30.5%
CC(c1ccc(F)cc1F)N1CCN(CCC(=O)O)CC1 (centres undefined) | -17.7%
CN(C)CCN1C[C@@H]2CN(C(=O)c3ccsc3)C[C@@H]2C1=O | 3.47%
CC(Cn1cncn1)NC(=O)NCc1csc(N(C)C)n1 (centres undefined) | 23.6%
O=C(NCc1cccnc1N1CCCCC1)c1cccs1 | 7.12%
Cc1nonc1CN(C)Cc1nc(-c2cccc(F)c2F)oc1C | 8.99%
CC(C)N(Cc1ccc(C(=O)O)o1)C(C)C | 69.6%
CC(C)N1CC2(CCCN(Cc3noc(C4CCCC4)n3)C2)CCC1=O (centres undefined) | 50.5%
CNC(=O)C(C)(C)N1CCC[C@H]1C(=O)NCCN(C)C | 49.4%
COc1cccc(CN2CCN(c3cccc(C(C)C)n3)CC2)c1F | -26.1%
COCCC1(C(=O)O)CCN(c2cc(C)c3ccccc3n2)CC1 | 62.8%
O=C(c1ccoc1)N1CC[C@@H]2O[C@@H](COCc3ccncc3)CC[C@@H]21 | 52%
CC(C)(C)C(=O)NCc1cnn2ccccc12 | 15.7%
O=C(c1ccncc1)N1CCC(Oc2cccc(C(F)(F)F)c2)CC1 | 10.5%
COc1cccc(CCC(=O)N2CCC[C@@H](N)[C@@H]2c2ccccc2F)c1 | 14.4%
OC1(c2cn(C3CCN(C4CCSC4)CC3)nn2)CCCC1 (centres undefined) | -23%
O=C1N(Cc2ccc(Cl)cc2)CCC12CCCNC2 (centres undefined) | 3.81%
CCC(C)(NCC(=O)NC(C)C)c1nc(C)cs1 (centres undefined) | 76.7%
CCn1nc2c(cc1=O)CN(Cc1nc(C)c(C)o1)CC2 | -29.7%
CC(C)CNC(=O)CNC(=O)NC(c1nccs1)C1CC1 (centres undefined) | 8.59%
O=C(NC1CCCCC1)NC1CCCc2c1cnn2CCO (centres undefined) | -9.93%
CNc1[nH]nc(N)c1NC(=O)c1ccccc1 | 17.6%
Cc1cc(F)ccc1CCNC(=O)NCC(C)N1CCOCC1 (centres undefined) | 11.1%
COc1ccccc1C(=O)NC(c1ccccn1)C1CCC(CN)CC1 (centres undefined) | 44.1%

SMILES | INHIBITION
Cc1ccn2ncc(C(=O)N3CCCC(n4cccn4)C3)c2n1 (centres undefined) | 50.5%
N#Cc1cccnc1N1CCN(S(=O)(=O)NCc2ccccc2)CC1 | 11.5%
CC1CN(CCOc2ccccc2C#N)CCN1Cc1nccn1C (centres undefined) | 14.1%
COc1ccc(S(=O)(=O)N2CCC(Cn3ccnc3)CC2)cc1 | 8.46%
COc1cccc(CC(=O)N2CC[C@@H]3NC(=O)CC[C@@H]32)c1 | -0.554%
CN(C)[C@@H]1CCN(S(=O)(=O)C2CC2)[C@H]1Cc1ccccc1 | 27.5%
COCc1noc(Cn2c(C)cc(C(F)(F)F)cc2=O)n1 | 41.2%
CN(Cc1cc(Br)cn1C)C(=O)Cc1cccc(O)c1 | 50.8%
CN(C)c1ccccc1C(=O)N1CCOC2(CNCCOC2)C1 (centres undefined) | 8.53%
Cc1ccccc1-n1cnc(Cl)c1CO | 59.3%
CC(C)c1nc(C2CCCN(C(=O)c3ccc4[nH]nnc4c3)C2)no1 (centres undefined) | -6.14%
CCN(Cc1ccncc1)Cc1c[nH]nc1-c1ccc(F)cc1 | 14.8%
Fc1cccc(CN2CCC(c3noc(-c4ccccn4)n3)CC2)c1F | -6.73%
CCCNCc1ccc(-c2cc(N)nc3[nH]ccc23)cc1 | 19.7%
Cc1ncsc1-c1nnc(C2CCN(Cc3ccc(F)cc3)CC2)o1 | 35.3%
Oc1coc2cc(OC[C@@H]3CCCN4CCCC[C@H]34)ccc12 | 56.2%
COc1ccccc1-c1nc(C(=O)N(C)C)n2ccncc12 | 30.8%
CC(C)c1noc(C2CCCN2S(=O)(=O)Cc2ccc(F)cc2)n1 (centres undefined) | 28.7%
COCCN1CCCn2cnc(CNC3CCCC3)c2C1 | 55.5%
O=C(C1CCOC1)N1CCC2(CC1)CN(c1ncccn1)CCO2 (centres undefined) | 25.2%
CC(C)N1c2sc(-c3ccsc3)nc2CC1C(=O)NC1CCCC1 (centres undefined) | 47.5%
NC(=O)Nc1cccc(C(=O)N(Cc2ccc(F)cc2)C2CC2)c1 | 13.5%
CCCn1cc(NC(=O)Nc2ccc(F)c(C(=O)NC)c2)cn1 | 11.3%
COCc1ccccc1CNC(=O)CNc1cccc(Cl)c1OC | -28.2%
Fc1ccc(N2CCC3(CC2)CC(OCc2cccnc2)CO3)cc1 (centres undefined) | 33.4%
Cc1cc(-n2c(C)cn(CN(C)Cc3ccccc3)c2=O)no1 | -5.64%
